Measured values reported in PubChem BioAssay (Tox21).
Records with an inconclusive call do not appear. Calls of active or inactive are those of the source. Unless noted, the call rests on the fitted dose curve; in most records, active means well fitted curve in the direction sought with a large enough effect in the repeat runs; inconclusive means weak or mixed curves; inactive means no such curve, though single readings can be large; an effect the other way counts as inactive or inconclusive.

What was measured:
[1] = qHTS assay for small molecules that induce genotoxicity in human embryonic kidney cells expressing luciferase-tagged ATAD5 (AID 651632); further: nearly all actives have a fitted effect of over 15% in size
Procedure, shortened: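 Reporter cells (HEK293T) express luciferase-tagged ATAD5, a protein that accumulates after DNA damage. Treat 16 hr at 37C/5% CO2, add Amplite, wait 30 min at RT, and read luminescence.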

[2] = qHTS assay for small molecule agonists of the p53 signaling pathway - cell viability (AID 651633; calls by dose curve; further: nearly all actives have a fitted effect of over 30% in size; further: potency means the concentration at half of the fitted maximal effect)
Procedure, shortened: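 p53RE-bla cells, seeded at 4,000 per well and rested 5 h at 37 C/5% CO2, received compounds in DMSO for 16 h at 37 C. CellTiter-Glo was then added, and luminescence was read after 30 min at room temperature to gauge cytotoxicity.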

[3] = qHTS assay for small molecules that induce genotoxicity in human embryonic kidney cells expressing luciferase-tagged ATAD5 - cell viability (AID 651634; calls by dose curve; further: nearly all actives have a fitted effect of over 25% in size; further: potency means the concentration at half of the fitted maximal effect)
Procedure, shortened: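 Seeding of 2,000 HEK293T ATAD5-luciferase cells per well preceded pin-tool compound transfer. Plates sat 15.5 hr at 37C under 5% CO2, then fluorescence was read after 30 min with CellTiter-Fluor.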

[4] = qHTS assay to test for compound auto fluorescence at 590 nm (red) in HepG2 cells (AID 720674)
Procedure, shortened: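 Compound auto-fluorescence is scored relative to Rose Bengal sodium, measured at 540/590 nm in live HepG2 cultures after 1 hr compound contact (37 C, 5% CO2).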

[5] = qHTS assay to test for compound auto fluorescence at 460 nm (blue) in HEK293 cells (AID 720678)
Procedure, shortened: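 HEK293 cells (2,000 per well, medium with 10% dialyzed FBS) attached for 4-5 hr at 37C, then received compound and stood overnight at 37C, 5% CO2. Blue fluorescence was read at Ex/Em 405/460 nm and expressed relative to triamterene.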

[6] = qHTS assay to test for compound auto fluorescence at 590 nm (red) in HEK293 cells (AID 720679)
Procedure, shortened: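 HEK293 cells (2,000/well, medium with 10% dialyzed FBS) attached for 4-5 hr at 37C, received 23 nL compound and were incubated overnight at 37C, 5% CO2. Red fluorescence was then read at 540/590nm Ex/Em, referenced to Rose Bengal sodium.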

[7] = qHTS assay to test for compound auto fluorescence at 535 nm (green) in HEK293 cells (AID 720680)
[8] = qHTS assay to test for compound auto fluorescence at 535 nm (green) in HEK293 cell free culture (AID 720682)
Procedure, shortened: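 Fluorescein serves as the green reference fluorophore; each compound's intrinsic emission at 535 nm (excitation 485 nm) is reported as an equivalent amount of that dye, measured in serum-containing DMEM without cells.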

[9] = qHTS assay to test for compound auto fluorescence at 590 nm (red) in HEK293 cell free culture (AID 720683)
Procedure, shortened: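 Tox21 10K library compounds were pinned into cell-free DMEM with 10% FBS and fluorescence was read at excitation 540 nm. Activity is expressed as Rose Bengal sodium equivalency.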

[10] = qHTS assay to test for compound auto fluorescence at 590 nm (red) in HepG2 cell free culture (AID 720684)
Procedure, shortened: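 Red fluorescence (540 nm excitation, 590 nm emission) was measured after compound transfer into cell-free MEM supplemented with 10% FBS. Values are equivalencies against Rose Bengal sodium.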

[11] = qHTS assay to test for compound auto fluorescence at 460 nm (blue) in HepG2 cell free culture (AID 720685)
Procedure, shortened: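 Compound (23 nL) or DMSO pinned into cell-free MEM with 10% FBS; blue fluorescence read at 405/460 nm excitation/emission, expressed as auto-fluorescence equivalency to triamterene.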

[12] = qHTS assay to test for compound auto fluorescence at 535 nm (green) in HepG2 cell free culture (AID 720686)
[13] = qHTS assay to test for compound auto fluorescence at 460 nm (blue) in HepG2 cells (AID 720687)
Procedure, shortened: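 Cells (2,000/well in MEM with 10% FBS) attached overnight at 37 C, then were exposed to compound or DMSO for 1 hr at 37 C, 5% CO2. Fluorescence read at Ex/Em 405/460 nm, expressed as triamterene-equivalent signal.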

[14] = qHTS assay to test for compound auto fluorescence at 535 nm (green) in HepG2 cells (AID 720675)
[15] = qHTS assay to test for compound auto fluorescence at 460 nm (blue) in HEK293 cell free culture (AID 720681)
Procedure, shortened: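 Test compounds were pinned into cell-free culture medium (DMEM with 10% FBS) and fluorescence was read directly at Ex/Em 405/460 nm. Signals were expressed as fluorescence equivalents of triamterene, with DMSO vehicle as control.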

[16] = biological target: Glucocorticoid receptor (Homo sapiens) (UniProt P04150); experiment: qHTS assay to identify small molecule agonists of the glucocorticoid receptor (GR) signaling pathway (AID 720691; active means well fitted activation curve with a large enough effect in the signal ratio in the repeat runs, not every such curve was filed as active; the % refers to the signal ratio); settings: GR-bla HeLa, beta-lactamase reporter ratio, 18 h; activation: at 62.4 µM (top of the series)
Sequence of Glucocorticoid receptor (Homo sapiens) (P04150 whole entry, looked up): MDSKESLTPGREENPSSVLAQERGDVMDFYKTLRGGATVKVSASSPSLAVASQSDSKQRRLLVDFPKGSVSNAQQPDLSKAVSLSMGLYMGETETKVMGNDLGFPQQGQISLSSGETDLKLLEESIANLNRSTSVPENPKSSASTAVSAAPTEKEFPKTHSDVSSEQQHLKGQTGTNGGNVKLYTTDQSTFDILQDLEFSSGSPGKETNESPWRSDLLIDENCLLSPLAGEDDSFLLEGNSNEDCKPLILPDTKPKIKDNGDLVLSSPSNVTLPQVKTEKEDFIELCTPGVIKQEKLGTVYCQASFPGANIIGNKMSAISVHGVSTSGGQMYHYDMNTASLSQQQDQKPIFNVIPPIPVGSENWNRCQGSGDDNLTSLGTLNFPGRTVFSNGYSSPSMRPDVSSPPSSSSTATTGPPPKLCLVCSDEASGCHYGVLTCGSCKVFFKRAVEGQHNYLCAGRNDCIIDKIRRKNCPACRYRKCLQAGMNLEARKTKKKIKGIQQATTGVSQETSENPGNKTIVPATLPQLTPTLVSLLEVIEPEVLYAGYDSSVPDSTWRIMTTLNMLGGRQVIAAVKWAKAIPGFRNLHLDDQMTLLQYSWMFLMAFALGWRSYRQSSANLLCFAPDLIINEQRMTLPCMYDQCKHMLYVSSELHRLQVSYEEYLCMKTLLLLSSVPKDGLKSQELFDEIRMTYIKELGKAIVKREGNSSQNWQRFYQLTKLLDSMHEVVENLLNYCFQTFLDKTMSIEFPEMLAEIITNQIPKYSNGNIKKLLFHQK
Procedure, shortened: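 Reporter read-out: fluorescence intensity following 2 h room-temperature LiveBLAzer B/G FRET substrate loading. Prior step: GR-bla HeLa cells held 4 h, then treated 18 h at 37 C.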

[17] = qHTS assay for small molecule disruptors of the mitochondrial membrane potential (AID 720635); further: potency means the concentration at half of the fitted maximal effect
Procedure, shortened: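 HepG2 cells (2,000/well) attached overnight at 37C, then took compound for 1 hr at 37C, 5% CO2. Mito-MPS dye was added for 30 min; fluorescence was read at 490/535 nm (monomers) and 540/590 nm (aggregates).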

[18] = biological target: Glucocorticoid receptor (Homo sapiens) (UniProt P04150); experiment: qHTS assay to identify small molecule antagonists of the glucocorticoid receptor (GR) signaling pathway (AID 720692; active means well fitted inhibition curve with a large enough effect in the signal ratio in the repeat runs, not every such curve was filed as active; the % refers to the signal ratio; further: potency means the concentration at half of the fitted maximal effect)
Procedure, shortened: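 Dexamethasone (5 nM final) stimulated a stably integrated GRE-beta-lactamase reporter in HeLa cells during 18 h co-incubation with compounds; signal was quantified as fluorescence intensity of B/G FRET substrate after 2 h.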

[19] = qHTS assay for small molecule disruptors of the mitochondrial membrane potential - cell viability (AID 720634; calls by dose curve; further: nearly all actives have a fitted effect of over 20% in size; further: potency means the concentration at half of the fitted maximal effect)
Procedure, shortened: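 Measuring cytotoxicity alongside mitochondrial potential, the screen quantified ATP by luminescence in HepG2 cells after 1 hr compound incubation and a 30 min room-temperature CellTiter-Glo step.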

Measured: Potency

Nc1c(Cl)c(Cl)c(Cl)c(Cl)c1Cl
not listed: [14] | [15] | [16] | [17] | [18] | [19]
inactive: all other assays above

CCC(C)Nc1c([N+](=O)[O-])cc(C(C)(C)C)cc1[N+](=O)[O-] (configuration not stated)
not listed: [9] | [17] | [18] | [19]
inactive: all other assays above

O=S1(=O)OCC2C(CO1)C1(Cl)C(Cl)=C(Cl)C2(Cl)C1(Cl)Cl (configuration not stated)
active: [17] 13.7 µM | [18] 17.4 µM
not listed: [14] | [19]
inactive: all other assays above

CNC(=O)/C=C(\C)OP(=O)(OC)OC
not listed: [14] | [15] | [17] | [18] | [19]
inactive: all other assays above

CN(C)CCc1c[nH]c2ccccc12
not listed: [2]
inactive: all other assays above

COP(=S)(OC)Oc1ccc([N+](=O)[O-])c(C)c1
active: [17] 68.6 µM
not listed: [18] | [19]
inactive: all other assays above

Cc1ccccc1OP(=O)(Oc1ccccc1C)Oc1ccccc1C
active: [19] 9.73 µM | [17] 17.3 µM | [18] 27.6 µM
not listed: [2]
inactive: all other assays above

CSC(C)(C)/C=N/O
not listed: [2]
inactive: all other assays above

Cc1c([N+](=O)[O-])cc2c(c1[N+](=O)[O-])C(C)(C)CC2(C)C
active: [17] 30.6 µM
not listed: [6] | [15] | [19]
inactive: all other assays above

NC1CCC(CC2CCC(N)CC2)CC1 (configuration not stated)
not listed: [3] | [14]
inactive: all other assays above

O=[N+]([O-])c1cccc2cccc([N+](=O)[O-])c12
active: [17] 9.73 µM
not listed: [15] | [18] | [19]
inactive: all other assays above

CSC(=O)c1c(C(F)F)nc(C(F)(F)F)c(C(=O)SC)c1CC(C)C
not listed: [17] | [18] | [19]
inactive: all other assays above

COC(=O)/C=C(\C)OP(=O)(OC)OC
not listed: [17] | [18] | [19]
inactive: all other assays above

CCC(C)c1cccc(C(C)CC)c1O (configuration not stated)
active: [17] 13.7 µM
not listed: [2] | [14] | [16] | [18]
inactive: all other assays above

CCN1CCC2(CC1)COc1cc3c(cc12)N(C(=O)c1ccc(-c2ccc(-c4nnc(C)o4)cc2C)cc1)CC3
active: [2] 56.4 µM | [3] 56.4 µM | [17] 7.96 µM
not listed: [16] | [18] | [19]
inactive: all other assays above
